Reference: PubChem BioAssay (NCI)
This is part of a sample that, as a whole, favours compounds with a hit. Of some 83,000 tested, about 20% had one in any assay.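 In brief: 96-well plates, 48 h treatment, single concentration, percent growth endpoint.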 Active and inactive are the calls of the source. The calls were made as follows: active = growth percent below 10; inactive = the rest.

Tests used:
Test in all cases: NCI-60 one-dose screen, 48 h (100 = growth as untreated, 0 = no growth, -100 = all killed)
Conditions in all cases: 10 µM unless noted
[1] = tested on: SK-MEL-2 melanoma
[2] = tested on: EKVX NSCLC
[3] = tested on: SN12C renal
[4] = tested on: UO-31 renal
[5] = tested on: ACHN renal
[6] = tested on: CAKI-1 renal
[7] = tested on: A498 renal
[8] = tested on: MOLT-4 leukemia
[9] = tested on: SR leukemia
[10] = tested on: RPMI-8226 leukemia
[11] = tested on: OVCAR-8 ovarian
[12] = tested on: OVCAR-5 ovarian
[13] = tested on: OVCAR-4 ovarian
[14] = tested on: SK-OV-3 ovarian
[15] = tested on: IGROV1 ovarian
[16] = tested on: OVCAR-3 ovarian
[17] = tested on: HS 578T breast
[18] = tested on: NCI/ADR-RES ovarian
[19] = tested on: CCRF-CEM leukemia
[20] = tested on: TK-10 renal

Measured: growth

COc1cc(/C=C/C(=O)c2c(C)nc3ccccc3c2C)ccc1OCCCN1CCN(C(=O)c2ccco2)CC1
inactive: [1] 59.3% | [2] 81.7% | [3] 92.5% | [4] 66.7% | [5] 80.6% | [6] 74.8% | [7] 59.4% | [8] 60.6% | [9] 64.8% | [10] 31.4% | [11] 73.5% | [12] 95.5% | [13] 25.2% | [14] 107% | [15] 76.6% | [16] 97.9% | [17] 82.1% | [18] 55.6%

CCCCC1CCCCN1C(=O)OCC (stereo not drawn)
inactive: [1] 101% | [2] 122% | [3] 103% | [4] 88.7% | [5] 103% | [6] 101% | [7] 102% | [19] 108% | [8] 115% | [10] 118% | [11] 106% | [12] 98.4% | [13] 112% | [14] 99.1% | [15] 112% | [16] 112% | [17] 116% | [18] 113%

c1csc(-c2c3ccc(=[N+]4CCCCC4)cc-3oc3cc(N4CCCCC4)ccc23)c1
active: [1] -68.5% | [2] -51.8% | [3] -65.1% | [4] -82.3% | [5] -94.4% | [6] -70.3% | [7] -96.4% | [19] -19.7% | [8] -28.7% | [10] -39.1% | [11] -33.5% | [12] -83.1% | [13] -54.3% | [14] -89% | [15] -67.1% | [16] -96.9% | [17] -20.7% | [18] -38.9%

C=C(C)[C@@H]1CC[C@]2(C(=O)NC3CCCCC3)CC[C@]3(C)[C@H](CC[C@@H]4[C@@]5(C)CCCNC(C)(C)[C@@H]5CC[C@]43C)[C@@H]12
inactive: [1] 35% | [2] 77.6% | [3] 61.6% | [4] 61.5% | [5] 51% | [6] 26.4% | [7] 68.7% | [12] 82.8% | [13] 44.6% | [14] 95.8% | [15] 55.1% | [16] 64.8% | [17] 78.8% | [18] 57.7%
active: [8] -2.14% | [9] -22.5% | [10] -32.5% | [11] -16.7%

N#Cc1c(N)nc2c(C#N)c(NC(=O)c3ccccc3)nn2c1-c1ccccc1
inactive: [1] 101% | [2] 71.9% | [3] 91.7% | [4] 61.3% | [5] 89.6% | [6] 91% | [7] 59.1% | [19] 57.2% | [8] 74.9% | [10] 44.1% | [11] 77% | [12] 105% | [13] 88.8% | [14] 96.8% | [15] 59.1% | [16] 89.5% | [17] 94.7% | [18] 85.5%

Cn1cc(-c2csc(-c3ccccc3)n2)c2cccnc21
active: [1] -48.2% [100 µM] | [2] 4.11% [100 µM] | [3] -58.2% [100 µM] | [4] -28.7% [100 µM] | [20] -45.7% [100 µM] | [6] -32.4% [100 µM] | [7] -82.4% [100 µM] | [8] -8.37% [100 µM] | [9] 0.511% [100 µM] | [12] -44.2% [100 µM] | [13] -19.4% [100 µM] | [14] -30.1% [100 µM] | [15] -20.7% [100 µM] | [16] -31.8% [100 µM] | [18] -27.8% [100 µM]
inactive: [17] 20.8% [100 µM]

CCCCCS(=O)(=O)Nc1ccc(C(=O)O)cc1
inactive: [1] 93% | [2] 100% | [3] 101% | [4] 97.9% | [5] 104% | [6] 102% | [7] 104% | [9] 95.7% | [11] 106% | [12] 111% | [13] 103% | [14] 99.2% | [15] 101% | [16] 110% | [17] 110% | [18] 102%

CCN(CCNc1ccc(C)c2sc3ccccc3c(=O)c12)CC(C)(C)O
inactive: [1] 77.3% | [2] 101% | [3] 101% | [20] 89.7% | [5] 79.7% | [6] 79% | [7] 81% | [19] 39.9% | [8] 40% | [10] 13.5% | [11] 87.1% | [12] 79.4% | [13] 95.7% | [14] 76.3% | [15] 79.4% | [16] 103% | [17] 59.5% | [18] 70.9%

Cc1cc(NCc2cc(Nc3ccnc4cc(Cl)ccc34)ccc2F)nc(N2CCN(C)CC2)n1
inactive: [2] 31% | [3] 36.8% | [6] 61.8% | [11] 12.1% | [13] 18.7% | [14] 29.5% | [18] 16.8%
active: [1] -70.7% | [20] -16% | [5] 5.12% | [7] -26.8% | [19] -13.5% | [9] -14.4% | [10] -23.9% | [12] 9.47% | [15] 8.72% | [16] -17.4% | [17] -7.51%

N#Cc1c(-c2cccc(Cl)c2)cc(-c2cccc(Cl)c2)[nH]c1=O
inactive: [1] 67% | [2] 89% | [3] 82.8% | [20] 96.7% | [5] 93.4% | [6] 63.6% | [7] 47% | [8] 54.1% | [9] 29.6% | [10] 57.2% | [11] 87.3% | [12] 101% | [14] 82.6% | [15] 70.8% | [16] 64.1% | [17] 56.8% | [18] 64.6%

COc1ccc(C2CC(c3cccc(OC)c3)=NN2C(=O)c2cc(OC)c(OC)c(OC)c2)cc1 (stereo not drawn)
active: [7] -0.548% | [19] 8.7% | [8] 9.31% | [16] -55.7% | [17] -13.5% | [18] -30.4%
inactive: [1] 35.9% | [2] 46.5% | [3] 39.6% | [20] 36.8% | [5] 46.9% | [6] 23.6% | [10] 15% | [11] 43.9% | [12] 44.5% | [14] 33.7% | [15] 27.9%

COc1cccc(C(=O)NCCNc2cc(-c3cn(-c4ccccc4)nc3-c3cccc(OC)c3)ccn2)c1
inactive: [1] 57.2% | [2] 69% | [3] 74.4% | [20] 80.4% | [5] 69.8% | [6] 69.2% | [7] 59% | [19] 25.6% | [10] 39.1% | [11] 40% | [12] 91.7% | [13] 49.6% | [14] 54.6% | [15] 74.1% | [16] 54.5% | [17] 61.8% | [18] 47.2%
active: [9] 2.08%

O=c1c2cc(F)ccc2sc2c(NCCN3CCCCC3)nc3ccccc3c12
inactive: [1] 98.7% | [2] 61% | [3] 48.6% | [20] 77.7% | [6] 38.6% | [7] 61.6% | [19] 44.3% | [8] 27.5% | [11] 57.6% | [13] 50.7% | [14] 78.8% | [15] 27.3% | [16] 31.5% | [17] 56% | [18] 67.1%

CCN(CC)CCCNc1ccc(Nc2ccc(OC)cc2)cc1
inactive: [1] 108% | [2] 81.1% | [3] 92.3% | [20] 88.2% | [5] 94.1% | [6] 84.5% | [7] 55.3% | [8] 32.7% | [9] 52.9% | [10] 64.5% | [11] 83.1% | [12] 108% | [13] 84.6% | [14] 106% | [15] 37.6% | [16] 59.6% | [18] 94.7%

Cc1cc(N2CCCC2)nc(NCc2cc(Nc3ccnc4cc(Cl)ccc34)ccc2F)n1
inactive: [2] 11.1% | [6] 28.5% | [14] 26.8%
active: [1] -79.6% | [3] -58.8% | [20] -56.7% | [5] -72.3% | [7] -25.2% | [19] -32.1% | [9] -28.1% | [10] -44.2% | [11] -54.5% | [12] -11.8% | [13] -14.9% | [15] -18.4% | [16] -86.9% | [17] -34.5% | [18] -33.7%

Cn1cc(-c2csc(-c3cccc(F)c3)n2)c2cccnc21
active: [1] -51.7% [100 µM] | [3] -65% [100 µM] | [4] -27.7% [100 µM] | [5] -31.8% [100 µM] | [6] -57.2% [100 µM] | [7] -84.2% [100 µM] | [8] 4.1% [100 µM] | [9] 0.511% [100 µM] | [11] 1.57% [100 µM] | [12] -52.4% [100 µM] | [14] -20.8% [100 µM] | [15] -22.6% [100 µM] | [16] -44.7% [100 µM] | [18] -34.4% [100 µM]
inactive: [2] 21.3% [100 µM] | [17] 15.9% [100 µM]

COc1cc(C(=O)/C=C/c2c(C(F)(F)F)nc3sccn23)cc(OC)c1OC
inactive: [1] 12.2% | [2] 10.6% | [3] 20.2% | [20] 21.9% | [7] 61.4% | [11] 12.2% | [12] 15.1% | [13] 17.8% | [15] 23% | [17] 37.4%
active: [5] -69.4% | [6] -16.5% | [19] -9.49% | [8] 0.936% | [14] 2.13% | [16] -30.6% | [18] -3.02%
